Results reported in paper PMC4336329 (PLoS ONE, 2015).
Out of some 310,000 compounds screened, about 14,000 (4.5%) showed an effect of 50% or more. Effects have a minus sign here. Only a selection was taken, and strong results are over-represented in it overall.

These molecules were tested against human ether-à-go-go-related gene (hERG) potassium channel (human, UniProt Q12809) (assay: primary screen, population patch clamp on CHO cells stably expressing hERG; higher = less effect of the substance).
human ether-à-go-go-related gene (hERG) potassium channel, sequence (Q12809 whole entry, looked up): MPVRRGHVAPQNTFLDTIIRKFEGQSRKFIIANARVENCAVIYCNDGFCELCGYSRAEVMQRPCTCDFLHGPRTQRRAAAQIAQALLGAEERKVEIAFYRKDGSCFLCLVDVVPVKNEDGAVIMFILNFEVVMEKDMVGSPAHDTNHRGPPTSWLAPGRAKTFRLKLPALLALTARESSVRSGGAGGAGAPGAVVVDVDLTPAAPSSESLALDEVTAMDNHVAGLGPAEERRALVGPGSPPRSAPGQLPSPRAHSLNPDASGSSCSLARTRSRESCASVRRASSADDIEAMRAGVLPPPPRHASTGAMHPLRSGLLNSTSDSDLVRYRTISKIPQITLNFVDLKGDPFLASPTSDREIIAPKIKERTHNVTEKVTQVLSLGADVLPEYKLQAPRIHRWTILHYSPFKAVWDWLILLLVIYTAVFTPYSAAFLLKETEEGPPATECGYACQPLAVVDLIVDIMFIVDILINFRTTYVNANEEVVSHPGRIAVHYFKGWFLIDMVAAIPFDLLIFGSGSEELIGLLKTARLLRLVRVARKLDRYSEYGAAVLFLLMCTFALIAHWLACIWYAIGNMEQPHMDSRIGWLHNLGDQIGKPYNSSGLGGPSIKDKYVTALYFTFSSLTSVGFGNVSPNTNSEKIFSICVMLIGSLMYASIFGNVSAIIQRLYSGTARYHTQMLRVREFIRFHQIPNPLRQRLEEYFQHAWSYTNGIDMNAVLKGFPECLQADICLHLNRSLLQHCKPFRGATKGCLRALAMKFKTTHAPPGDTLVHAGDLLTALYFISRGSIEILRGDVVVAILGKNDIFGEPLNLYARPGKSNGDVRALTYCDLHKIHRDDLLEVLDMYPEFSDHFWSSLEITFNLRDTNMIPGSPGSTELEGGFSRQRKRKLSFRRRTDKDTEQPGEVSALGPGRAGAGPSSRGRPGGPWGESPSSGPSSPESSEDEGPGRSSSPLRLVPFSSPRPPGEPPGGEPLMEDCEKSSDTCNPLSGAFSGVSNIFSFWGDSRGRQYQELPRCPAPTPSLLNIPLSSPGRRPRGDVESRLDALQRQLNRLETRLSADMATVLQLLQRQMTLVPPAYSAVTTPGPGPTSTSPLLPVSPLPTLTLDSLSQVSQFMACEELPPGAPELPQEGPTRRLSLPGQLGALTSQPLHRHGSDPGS
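Also: peak tail current of the secondary pulse compared with the same well before compound.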

Structure (SMILES)	hERG current change (%, negative = inhibition) at 10uM [%]
Cc1ccccc1CNC(=O)CCC(=O)N1CCOc2ccc(Cl)cc21	-24.2
Cc1cc(-c2nnc3n2N=C(c2ccc(F)cc2)CS3)n[nH]1	-60.3
Cc1ccc(-n2nnnc2SCC(=O)Nc2ccccc2N2CCCCC2)cc1C	14.3
CC(=O)c1cccc(CN2CCCC(CCC(=O)NCc3ccccc3F)C2)c1 (stereo not drawn)	-48.5
S=C(Nc1ccc2nc(-c3ccccn3)c(-c3ccccn3)nc2c1)N1CCOCC1	-69.6
Cc1sc2nnn(CC(=O)N3CCN(C(=O)c4ccco4)CC3)c(=O)c2c1C	-32.4
COc1cc(SC)ccc1C(=O)N1CCN(c2ccccc2OC)CC1	-24.5
Cc1ccccc1C1CC(c2ccc(F)cc2)Nc2nc(N)nn21 (stereo not drawn)	-27.2
CC(=O)N1CCN(c2ccc(NC(=O)c3ccc(Br)o3)cc2Cl)CC1	-55.3
COc1ccc(-c2n[nH]c(=S)n2-c2ccc(C)cc2C)cc1	19.5
O=S(=O)(NC1CCCC1)c1cccc(S(=O)(=O)N2CCC(n3nnc4ccccc43)CC2)c1	-26
O=C(Nc1ccccc1Cl)OC1CCCCC1	22.7
O=C(OCC(=O)N1CCCc2ccccc21)c1ccc(Cl)nc1	-3.94
O=C(c1cccc(Cl)c1)C1CCCN(C(=O)c2ccc3c(c2)OCO3)C1 (stereo not drawn)	-34.1
O=C1CCCC2=C1C(c1ccncc1)c1c(nc(SCc3ccccc3)[nH]c1=O)N2 (stereo not drawn)	17.7
OCCC1CN(C2CCC2)CCN1Cc1ccc(F)c(F)c1 (stereo not drawn)	5.12
Cc1ccc(CNC(=O)CCCOc2cc(=O)n(C)c3ccccc23)o1	-17.9
O=C(Nc1cccc(F)c1)NC1CCN(Cc2ccccc2)CC1	-56.4
O=C(COC(=O)C1CCN(C(=O)c2ccc(Cl)cc2)CC1)NC1CCS(=O)(=O)C1 (stereo not drawn)	26.9
COCCCn1c(Cc2csc(Nc3ccc(F)cc3)n2)nnc1SCC(N)=O	-5.91
COC(=O)CSc1nnc2n1C(C)(C)Cc1ccccc1-2	3.46
C=C(C)Cn1c(N2CC(C)CC(C)C2)nc2c1c(=O)[nH]c(=O)n2C (stereo not drawn)	2.46

Structure (SMILES)	hERG current change (%, negative = inhibition) at 10uM [%]
Cc1cc(OCCCn2ccnc2)cc(C(C)C)c1	-14.4
COc1ccc(/C=C2\CCc3ccccc3C2=O)cc1Cn1cccn1	2.14
Cn1c(SCc2c(Cl)cccc2Cl)nnc1-c1ccc2nonc2c1	-55.1
O=C1c2ccccc2C(=O)N1Cc1ccccc1F	13
CCOc1ccc(NC(=O)c2c(NC(=O)CN3CCN(C)CC3)sc3c2CCC3)cc1	-72.7
Cc1ccc(S(=O)(=O)NCC(=O)Nc2ccc3c(c2)OCO3)cc1	8.87
CSc1ccccc1OC1CCN(Cc2ccccc2)CC1.Cl	-24.3
COc1ccccc1CN1CCCC(CNC(=O)c2cccc3ccccc23)C1 (stereo not drawn)	-47.8
O=C(CN(Cc1ccco1)C(=O)c1cc(=O)[nH]c2ccccc12)Nc1ccccc1C(F)(F)F	-12
CC(C)(C)c1cc(=O)[nH]c(SCc2ccccc2)n1	17.3
COc1ccc(CNC(=O)C/C(C)=N/NC(=O)c2ccc(OC)cc2OC)cc1	-10.5
O=C(CCl)Nc1nc(-c2ccco2)c(-c2ccco2)s1	-10.1
COC(=O)C1=C(C(=O)OC)[C@@H]2N(C)c3ccc(OC)cc3[C@@]23C[C@@H](C(=O)OC)N(C(=O)COCc2ccccc2)C3=N1	-55
COc1ccc(N2CCN(CC(=O)Nc3ccccc3C(=O)NCc3ccccc3)CC2)cc1	-55.9
Oc1ccc(Br)cc1CN1CCCCCCC1	-47.6
CC(/C=N/Nc1ccc2nncn2n1)=C\c1ccccc1	-51.8
O=C(NCCCN1CCN(c2ccc(F)cc2)CC1)C1CCCN(c2ncnc3c2nc2n3CCCCC2)C1 (stereo not drawn)	-66.3
C/C(=N\NC(=O)COc1ccc(C(C)(C)C)cc1)c1ccc(-n2ccnc2)cc1	-58.9
COc1ccc(OCC(=O)N(Cc2ccc(C)o2)C2CCS(=O)(=O)C2)cc1 (stereo not drawn)	-19.5
COCCCNC(=O)CN(c1cc(Cl)ccc1OC)S(C)(=O)=O	17.4
COc1ccc(C(=O)NCCCc2nc3ccccc3n2Cc2cc(C)ccc2C)cc1OC	-39.7
COc1cccc(OCc2cc(C(=O)N3CCN(C4CCCCC4)C(=O)C3)no2)c1	-3.09

Structure (SMILES)	hERG current change (%, negative = inhibition) at 10uM [%]
COc1ccc(C)cc1S(=O)(=O)N(CC(=O)N1CCOCC1)c1cc(C)cc(C)c1	-77.4
Cc1cccn2c(=O)c3cc(C(=O)NC4CCCCCC4)sc3nc12	9.51
COc1ccc(S(=O)(=O)N2CCCC(C(=O)NCC3CCCO3)C2)cc1OC (stereo not drawn)	11
CCn1c(SCC(=O)N/N=C(\C)c2ccncc2)nnc1-c1ccc(C)cc1	-20.6
COc1ccc(CC(=O)Nc2ccc(-c3csc(C)n3)cc2)cc1	7.89
CCCOc1ccc(C2(C(=O)O)CCCC2)cc1	6.16
Cc1coc2cc3oc(=O)c(CCC(=O)NCCCn4ccnc4)c(C)c3cc12	-41.4
Cn1nc(C(F)(F)F)c(-c2ccccc2)c1NC(=O)c1ccco1	-3.07
Cl.O=C(C(c1ccccc1)c1ccccc1)N1CCN(CC(O)COc2ccccc2)CC1 (stereo not drawn)	-13.7
O=c1c2sccc2nc(SCc2ccc([N+](=O)[O-])cc2)n1Cc1ccccn1	-61.6
COc1ccc(S(=O)(=O)N2CCN(Cc3cc(OC)c(O)c(OC)c3)CC2)cc1.O=C(O)C(=O)O	4.57
OCC[n+]1c2ccccc2nc2ccc(N3CCOCC3)cc21.[O-][Cl+3]([O-])([O-])[O-]	3.86
COc1ccc(S(=O)(=O)NCC(c2ccc3c(c2)OCO3)N2CCN(C)CC2)cc1OC (stereo not drawn)	-15.5
CS(=O)(=O)N(CC(O)Cn1c2ccccc2c2ccccc21)c1cccc2ccccc12 (stereo not drawn)	0.652
O=C(Nc1ccc(-c2nc3ccccc3o2)cc1)c1ccc(N2C(=O)C3C4C=CC(C4)C3C2=O)cc1 (stereo not drawn)	3.26
CC(C)(C)c1ccc(OCC(=O)Nc2ccncc2)cc1	8.71
CN(C)C(=O)COC(=O)c1ccccc1NC(=O)c1ccco1	-15.7
O=C(O)c1nn(-c2ccccc2)nc1-c1nn(-c2ccccc2)nc1C(=O)O	19.7
CN(C)CCCN(C(=O)C1=COCCO1)c1nc2ccc(Br)cc2s1.Cl	-67.2
Cc1ccc(C(=O)N/C(=C\c2ccco2)C(=O)N2CCOCC2)cc1C	11
CC(C)N1CCC(N2CCN(Cc3ccc(Oc4ncccn4)cc3)CC2CCO)CC1 (stereo not drawn)	23.9
CCn1c(SCC(=O)Nc2ccc(C(=O)OC)cc2)nnc1-c1cccs1	-10.7

Structure (SMILES)	hERG current change (%, negative = inhibition) at 10uM [%]
CCN(CC)C(=O)CSc1nnc(-c2cc(-c3ccc(Cl)cc3)nc3ccccc23)o1	-3.85
COC(=O)c1cccc(S(=O)(=O)N2CCC(n3nnc4cc(F)ccc43)CC2)c1	-34.3
Cn1nc(NC(=O)C2CCC2C(=O)O)c2c(F)cccc21 (stereo not drawn)	-0.347
CCOC(=O)c1c(C)n(Cc2ccccc2)c2ccc(O)cc12	4.43
CCOC(=O)C1(CCc2ccccc2)CCN(C(=O)c2occc2C)CC1	-63.3
O=C(c1ccc(F)cc1)C1CCN(Cc2cn[nH]c2-c2ccc(F)cc2)CC1	-75.2
CCOC(=O)C1CCN(CC(=O)c2c(C)[nH]c3cc(C)ccc23)CC1	-60.5
Brc1ccc(C=Nc2ccc(Nc3ccccc3)cc2)s1	9.59
O=C(NCC(c1ccco1)N1CCCCC1)c1ccc(NS(=O)(=O)c2ccc(F)cc2)cc1 (stereo not drawn)	-13
CN1CCN(c2ccc(NC(=O)c3ccc(C(F)(F)F)cc3)cn2)CC1	-73.2
Cc1ccc2c(C(=O)CN3CCCC(C)C3)c(C)[nH]c2c1 (stereo not drawn)	-14.8
O=S1(=O)CCO[C@H]2Cc3ccccc3[C@H]2N1Cc1cccc(Cl)c1	-28.4
O=C(c1ccc(NC(=O)C2(c3ccccc3)CCOCC2)cc1)N1CCOCC1	9.8
CC1CCCN(S(=O)(=O)c2cc3c4c(c2)CCN4C(=O)CC3)C1 (stereo not drawn)	-6.07
Cl.Clc1cccc(Nc2nc(N3CCOCC3)nc(N3CCOCC3)n2)c1	16.9
COC(=O)c1ccc(CN2CCC(CO)(Cc3cccc(OC)c3)CC2)cc1	-66.1
CCn1c(SCC(=O)NC2CCS(=O)(=O)C2)nnc1-c1ccccc1 (stereo not drawn)	5.49
C=CCn1c(COc2cccc(C)c2)nnc1SCn1nnc2ccccc2c1=O	-5.37
CC(c1ccccc1)N1CC(C(=O)O)CC1=O (stereo not drawn)	10.7
O=C(CN1C(=O)c2cccnc2Oc2ccc(Cl)cc21)NC1CCCCC1	-13.1
COc1cc(NC2c3ccccc3C(=O)N2Cc2ccccc2Cl)cc(OC)c1OC (stereo not drawn)	-0.846
